Values joined by “and” are separate entries in the source; they are usually repeats but may differ in a detail not shown here. Equal entries are not always repeated. Inconclusive results are not listed. Where a call stands in place of a potency, no number is given. Unmarked numbers belong to inactive results. Active and inactive are the calls of the source. Unless noted, calls come from the whole dose curve; as a rule, active = well fitted curve in the direction sought with a large enough effect; inconclusive = small, poorly fitted or top-dose-only effect, or another doubt; inactive = no such curve, though single readings can be large; an effect the other way counts as inactive or inconclusive. Peptide text beside a SMILES is read from it.

A short description of one test: Cell Proliferation Assay against the TMD8 Cell Line (Caspase readout at 16 hrs) (AID 651712). Note: potency is the fitted concentration of half-maximal effect. To be noted: TMD8 lymphoma cells, caspase activation luminescence; series mostly up to 46.1 µM. The essentials:
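Caspase-Glo luminescence after 16 h compound exposure of TMD8 cells, 37 °C, 5% CO2. Medium: RPMI without phenol red, 5% FBS. Normalisation: DMSO = 0%, bortezomib 9.2 uM final = 100%.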
With `Nc1nc(Cl)nc2c1ncn2[C@H]1C[C@H](O)[C@@H](CO)O1`, the Potency entry was “inactive”.

With `Cc1cccc(-c2[nH]ncc2-c2ccc3ncccc3n2)n1`, the Potency entry is “inactive”.

Turning to `Cc1cccc(C#Cc2ccccc2)n1`, the Potency result was “inactive”.

On to `S=c1nc[nH]c2nc[nH]c12`, for which the Potency result was “inactive”.

Take `CC(C)C[C@H](NC(=O)[C@H](Cc1ccccc1)NC(=O)c1cnccn1)B(O)O`: the Potency is 0.0026 µM (active).

In the case of `CCOC(=O)C1=C(O)C(=O)N(Cc2ccccc2)C1`, the Potency result is “inactive”.

In the case of `COc1cc(Nc2c(C#N)cnc3cc(OCCCN4CCN(C)CC4)c(OC)cc23)c(Cl)cc1Cl`, the Potency result is “inactive”.

Consider `C[C@@H](N)C1CCC(C(=O)Nc2ccncc2)CC1` (stereo partly drawn), for which the Potency result is “inactive”.

Take `CCN(CCO)CCCC(C)Nc1ccnc2cc(Cl)ccc12` (stereo not drawn): the Potency entry is “inactive”.

For `Nc1cccc2c1CN(C1CCC(=O)NC1=O)C2=O` (stereo not drawn), the Potency result was “inactive”.

The nature of a further test: Cell Proliferation Assay against the TMD8 Cell Line (Caspase readout at 8 hrs) (AID 651713). Note: potency is the fitted concentration of half-maximal effect. The conditions noted are these: TMD8 lymphoma cells, caspase activation luminescence; series mostly up to 46.1 µM. The method in brief:
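Caspase 3/7 activation in ABC DLBCL TMD8 cells is measured by luminescence after an 8 h compound exposure at 37C. Relative light units are scaled between DMSO (0%) and 9.2 uM final bortezomib (100%).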
On to `Cc1cccc(-c2[nH]ncc2-c2ccc3ncccc3n2)n1`, for which the Potency result is “inactive”.

On to `S=c1nc[nH]c2nc[nH]c12`, for which the Potency entry is “inactive”.

For the compound `CC(C)C[C@H](NC(=O)[C@H](Cc1ccccc1)NC(=O)c1cnccn1)B(O)O`, the Potency was 0.833 µM (active).

For `CCOC(=O)C1=C(O)C(=O)N(Cc2ccccc2)C1`, the Potency result was “inactive”.

As for `Cc1nc(Nc2ncc(C(=O)Nc3c(C)cccc3Cl)s2)cc(N2CCN(CCO)CC2)n1`, the Potency entry is “inactive”.

For the compound `C[C@@H](N)C1CCC(C(=O)Nc2ccncc2)CC1` (stereo partly drawn), the Potency result was “inactive”.

`CCN(CCO)CCCC(C)Nc1ccnc2cc(Cl)ccc12` (stereo not drawn): the Potency entry is “inactive”.

For `Cc1ccc(Nc2nccc(N(C)c3ccc4c(C)n(C)nc4c3)n2)cc1S(N)(=O)=O`, the Potency entry is “inactive”.

Turning to `Nc1cccc2c1CN(C1CCC(=O)NC1=O)C2=O` (stereo not drawn), the Potency result was “inactive”.

In the case of `CCN(CC)CCOc1ccc(Nc2ncc3cc(-c4c(Cl)cccc4Cl)c(=O)n(C)c3n2)cc1`, the Potency is 26.4 µM (active).

A short description of another test: qHTS assay for small molecule agonists of the antioxidant response element (ARE) signaling pathway (AID 651741; active = well fitted activation curve with a large enough effect in the signal ratio; the % refers to the signal ratio; note: potency is the fitted concentration of half-maximal effect). The conditions noted are these: HepG2 ARE-bla reporter, beta-lactamase FRET ratio, 16 h; series mostly up to 96 µM. The essentials: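 Stably integrated ARE-beta-lactamase reporter HepG2 cells; 16 h compound incubation, 37 C; LiveBLAzer FRET substrate 2 h at room temperature; fluorescence intensity.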
With `CC(=O)Nc1ccc(O)cc1`, the Potency entry was “inactive”.

Regarding `COc1cc(OC)c(C(=O)CCCN2CCCC2)c(OC)c1`, the Potency result was “inactive”.

Regarding `COc1c2occc2cc2ccc(=O)oc12`, the Potency entry is “inactive”.

As to `N[C@@H](Cc1cc(I)c(Oc2cc(I)c(O)c(I)c2)c(I)c1)C(=O)O`, the Potency was 54.5 µM (active).

For `c1ccc2[nH]c(-c3cscn3)nc2c1`, the Potency entry was “inactive”.

With `CCN(CC)C(=S)SSC(=S)N(CC)CC`, the Potency result is “inactive”.

Take `Cc1ccc(C)c(OCCCC(C)(C)C(=O)O)c1`: the Potency result was “inactive”.

As to `CNC[C@H](O)c1ccc(O)c(O)c1`, the Potency was 48.6 µM (active).

Take `Nc1ccc(S(N)(=O)=O)cc1`: the Potency result is “inactive”.

For the compound `CCCc1cc(=O)[nH]c(=S)[nH]1`, the Potency result is “inactive”.

For `COC(=O)[C@H](Cc1ccccc1)NC(=O)[C@@H](N)CC(=O)O` (H-Asp-Phe-OMe), the Potency result is “inactive”.

In the case of `NS(=O)(=O)c1cc(C(=O)O)c(NCc2ccco2)cc1Cl`, the Potency entry is “inactive”.

A short description of another test: qHTS assay for small molecule activators of the p53 signaling pathway (AID 651743; active = well fitted activation curve with a large enough effect in the signal ratio, not every such curve was filed as active; the % refers to the signal ratio; note: potency is the fitted concentration of half-maximal effect). The conditions noted are these: HCT-116 p53RE-bla, beta-lactamase FRET ratio, 16 h; activation: active compounds read high. The method in brief:
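Following 16 hours of compound exposure at 37 C, HCT-116 cells bearing the p53RE-bla reporter were loaded with LiveBLAzer B/G FRET substrate for 2 hours at room temperature and fluorescence intensity was recorded.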
Take `Nc1nc(Cl)nc2c1ncn2[C@H]1C[C@H](O)[C@@H](CO)O1`: the Potency is 0.501 µM (active).

As to `CN(C)c1ccc2nc3ccc(=[N+](C)C)cc-3sc2c1`, the Potency was 20 µM (active).

Turning to `COc1cc(OC)c(C(=O)CCCN2CCCC2)c(OC)c1`, the activation was -0.273%.

On to `COc1c2occc2cc2ccc(=O)oc12`, for which the activation is -0.24% and -0.96%.

On to `CCN(CC)C(=S)SSC(=S)N(CC)CC`, for which the activation is 4.22%.

Consider `CCCCC(CC)COC(=O)C(C#N)=C(c1ccccc1)c1ccccc1` (stereo not drawn), for which the activation is -3.23%.

In the case of `CNC[C@H](O)c1ccc(O)c(O)c1`, the activation was 1.2%.

Take `Nc1ccc(S(N)(=O)=O)cc1`: the activation was -2.72%.

For `CCCc1cc(=O)[nH]c(=S)[nH]1`, the activation is 0.119% and 0.547%.

Take `COC(=O)[C@H](Cc1ccccc1)NC(=O)[C@@H](N)CC(=O)O` (H-Asp-Phe-OMe): the activation was 0.335% and -1.33%.

In the case of `CS(=O)(=O)OCCCCOS(C)(=O)=O`, the activation was 1.64% and 0.944% and -3.49%.

Another test can be described thus: qHTS assay for small molecule activators of the nuclear factor-kappa B (NF-kB) signaling pathway (AID 651749; active = well fitted activation curve with a large enough effect in the signal ratio; the % refers to the signal ratio). To be noted: NF-kB-bla ME-180 cells, beta-lactamase FRET ratio, 16 h; active compounds read high. The method in brief: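 In this qHTS format, compounds acting as activators increase NF-kB-driven beta-lactamase in ME-180 cells, measured as disrupted FRET after 16 hr exposure at 37C and 5% CO2.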
Turning to `Nc1nc(Cl)nc2c1ncn2[C@H]1C[C@H](O)[C@@H](CO)O1`, the activation is 0.321%.

With `COc1cc(OC)c(C(=O)CCCN2CCCC2)c(OC)c1`, the activation was -0.152%.

Take `N[C@@H](Cc1cc(I)c(Oc2cc(I)c(O)c(I)c2)c(I)c1)C(=O)O`: the activation is 8.63%.

As to `c1ccc2[nH]c(-c3cscn3)nc2c1`, the activation is -1.73% and -1.48%.

Consider `CCN(CC)C(=S)SSC(=S)N(CC)CC`, for which the activation was 0.724%.

Regarding `CCCCC(CC)COC(=O)C(C#N)=C(c1ccccc1)c1ccccc1` (stereo not drawn), the activation is 0.0169%.

Consider `Cc1ccc(C)c(OCCCC(C)(C)C(=O)O)c1`, for which the activation was -1.25% and -0.0385%.

Turning to `COC(=O)[C@H](Cc1ccccc1)NC(=O)[C@@H](N)CC(=O)O` (H-Asp-Phe-OMe), the activation is -1.39% and -0.748%.

On to `NS(=O)(=O)c1cc(C(=O)O)c(NCc2ccco2)cc1Cl`, for which the activation is -1.24% and -2.58%.

Another test can be described thus: qHTS assay for small molecule disruptors of the mitochondrial membrane potential - 1 hr assay (AID 651754; calls by dose curve; note: nearly all actives have a fitted effect of over 35% in size; note: potency is the fitted concentration of half-maximal effect). The conditions noted are these: series mostly up to 92.2 µM. The essentials:
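Loss of mitochondrial potential shifts the cationic dye from red mitochondrial aggregates to green cytoplasmic monomers. Cells (HepG2) are treated with compound for 1 hr before a 30 min dye incubation at 37C.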
For `CN(C)c1ccc2nc3ccc(=[N+](C)C)cc-3sc2c1`, the Potency is 3.76 µM (active).

As to `COc1c2occc2cc2ccc(=O)oc12`, the Potency entry was “inactive”.

For `Cc1ccc(C)c(OCCCC(C)(C)C(=O)O)c1`, the Potency result is “inactive”.

As for `Nc1ccc(S(N)(=O)=O)cc1`, the Potency result was “inactive”.

Turning to `NS(=O)(=O)c1cc(C(=O)O)c(NCc2ccco2)cc1Cl`, the Potency result is “inactive”.

As for `CS(=O)(=O)OCCCCOS(C)(=O)=O`, the Potency entry was “inactive”.
